According to paper PMC7862700, “An all-to-all approach to the identification of sequence-specific readers for epigenetic DNA modifications on cytosine”:

Assays:
Assay in all cases: DAPPL (digital affinity profiling via proximity ligation, sequencing); 10 mM Tris-HCl pH 7.5, 50 mM NaCl, 1 mM DTT, 4% glycerol, room temperature, 30 min; GST-TFs on glutathione beads, 16-mer random dsDNA library, 0.1% formaldehyde crosslink after washing; high values mean tight binding
[1] = molecular target: T1, FEV (Homo sapiens, UniProt Q99581 1-238); conditions: protein: recombinant; tags: N-terminal GST; dsDNA, one strand shown
T1 sequence: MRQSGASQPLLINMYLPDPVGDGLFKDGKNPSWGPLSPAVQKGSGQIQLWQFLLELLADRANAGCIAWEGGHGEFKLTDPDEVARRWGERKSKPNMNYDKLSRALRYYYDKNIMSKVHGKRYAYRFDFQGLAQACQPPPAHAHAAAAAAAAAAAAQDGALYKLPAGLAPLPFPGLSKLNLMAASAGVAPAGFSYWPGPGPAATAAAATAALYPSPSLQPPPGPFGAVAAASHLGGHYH
In short: (§1)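 Binding signal is defined as a hexamer's read frequency for one factor over its frequency for the tag-only sample. To obtain reads, GST-fused human transcription factors were expressed in yeast, captured on glutathione beads, barcoded with DNA and pooled with that sample. Pools met 200 nmole of a 16-mer random double-stranded DNA library in Tris/NaCl/DTT/glycerol buffer for 30 min at room temperature before washing, 0.1% formaldehyde crosslinking, proximity ligation (BsaI/T4 ligase, 1 h, 37 °C), PCR and Illumina NextSeq500 sequencing.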

[2] = molecular target: ETV5 (Homo sapiens, UniProt P41161 1-510); conditions: protein: recombinant; tags: N-terminal GST; dsDNA, one strand shown
In short: as §1

[3] = molecular target: HSF1 (Homo sapiens, UniProt Q00613 1-529); conditions: protein: recombinant; tags: N-terminal GST; chain copies: 3; dsDNA, one strand shown
In short: as §1

[4] = molecular target: T2, SPIC (Homo sapiens, UniProt Q8N5J4 1-248); conditions: protein: recombinant; tags: N-terminal GST; dsDNA, one strand shown
T2 sequence: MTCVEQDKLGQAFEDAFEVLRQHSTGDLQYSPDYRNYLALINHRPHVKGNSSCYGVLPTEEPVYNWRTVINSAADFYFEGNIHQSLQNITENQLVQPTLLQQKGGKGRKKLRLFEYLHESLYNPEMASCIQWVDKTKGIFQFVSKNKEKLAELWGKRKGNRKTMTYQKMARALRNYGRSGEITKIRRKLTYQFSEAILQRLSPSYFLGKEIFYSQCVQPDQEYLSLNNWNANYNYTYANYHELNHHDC
In short: as §1

[5] = molecular target: ELF4 (Homo sapiens, UniProt Q99607 1-663); conditions: protein: recombinant; tags: N-terminal GST; dsDNA, one strand shown
In short: as §1

[6] = molecular target: T3, ELK4 (Homo sapiens, UniProt P28324-2 1-405); conditions: protein: recombinant; tags: N-terminal GST; dsDNA, one strand shown
T3 sequence: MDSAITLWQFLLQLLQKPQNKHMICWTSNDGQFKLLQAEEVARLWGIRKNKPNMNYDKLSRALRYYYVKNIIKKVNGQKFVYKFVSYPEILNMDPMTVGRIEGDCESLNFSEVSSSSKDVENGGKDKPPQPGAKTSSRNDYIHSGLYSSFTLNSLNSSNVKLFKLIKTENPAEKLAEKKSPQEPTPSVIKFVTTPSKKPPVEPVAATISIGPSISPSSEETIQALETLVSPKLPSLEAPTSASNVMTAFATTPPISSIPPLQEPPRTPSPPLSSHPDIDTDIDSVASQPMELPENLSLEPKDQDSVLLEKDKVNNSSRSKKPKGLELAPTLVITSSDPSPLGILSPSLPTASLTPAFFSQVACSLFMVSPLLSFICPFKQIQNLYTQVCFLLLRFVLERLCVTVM
In short: as §1

[7] = molecular target: T4, ETV2 (Homo sapiens, UniProt O00321 1-342); conditions: protein: recombinant; tags: N-terminal GST; dsDNA, one strand shown
T4 sequence: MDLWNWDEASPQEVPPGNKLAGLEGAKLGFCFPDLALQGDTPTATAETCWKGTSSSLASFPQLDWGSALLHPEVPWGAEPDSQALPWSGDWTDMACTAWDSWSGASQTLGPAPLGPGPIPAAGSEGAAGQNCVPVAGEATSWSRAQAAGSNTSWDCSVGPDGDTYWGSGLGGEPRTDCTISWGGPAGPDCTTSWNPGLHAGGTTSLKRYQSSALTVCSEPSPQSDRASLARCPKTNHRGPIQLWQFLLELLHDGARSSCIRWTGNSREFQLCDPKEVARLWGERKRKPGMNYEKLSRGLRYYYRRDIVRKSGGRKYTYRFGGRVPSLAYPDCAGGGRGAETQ
In short: as §1

[8] = molecular target: T5, ELF3 (Homo sapiens, UniProt P78545 1-371); conditions: protein: recombinant; tags: N-terminal GST; dsDNA, one strand shown
T5 sequence: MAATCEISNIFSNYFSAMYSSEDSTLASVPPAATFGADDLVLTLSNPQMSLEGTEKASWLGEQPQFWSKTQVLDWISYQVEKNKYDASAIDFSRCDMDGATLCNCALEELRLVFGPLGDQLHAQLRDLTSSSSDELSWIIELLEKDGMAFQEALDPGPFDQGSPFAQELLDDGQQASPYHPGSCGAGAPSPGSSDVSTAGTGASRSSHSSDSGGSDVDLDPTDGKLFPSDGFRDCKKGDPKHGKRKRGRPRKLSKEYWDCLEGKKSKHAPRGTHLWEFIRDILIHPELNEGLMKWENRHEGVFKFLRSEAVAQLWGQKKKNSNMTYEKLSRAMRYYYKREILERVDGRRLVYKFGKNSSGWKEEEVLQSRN
In short: as §1

[9] = molecular target: CRX (Homo sapiens, UniProt O43186 1-299); conditions: protein: recombinant; tags: N-terminal GST; dsDNA, one strand shown
In short: as §1

[10] = molecular target: ETV1 (Homo sapiens, UniProt P50549 1-477); conditions: protein: recombinant; tags: N-terminal GST; dsDNA, one strand shown
In short: as §1

[11] = molecular target: T6, ERF (Homo sapiens, UniProt P50548 1-548); conditions: protein: recombinant; tags: N-terminal GST; dsDNA, one strand shown
T6 sequence: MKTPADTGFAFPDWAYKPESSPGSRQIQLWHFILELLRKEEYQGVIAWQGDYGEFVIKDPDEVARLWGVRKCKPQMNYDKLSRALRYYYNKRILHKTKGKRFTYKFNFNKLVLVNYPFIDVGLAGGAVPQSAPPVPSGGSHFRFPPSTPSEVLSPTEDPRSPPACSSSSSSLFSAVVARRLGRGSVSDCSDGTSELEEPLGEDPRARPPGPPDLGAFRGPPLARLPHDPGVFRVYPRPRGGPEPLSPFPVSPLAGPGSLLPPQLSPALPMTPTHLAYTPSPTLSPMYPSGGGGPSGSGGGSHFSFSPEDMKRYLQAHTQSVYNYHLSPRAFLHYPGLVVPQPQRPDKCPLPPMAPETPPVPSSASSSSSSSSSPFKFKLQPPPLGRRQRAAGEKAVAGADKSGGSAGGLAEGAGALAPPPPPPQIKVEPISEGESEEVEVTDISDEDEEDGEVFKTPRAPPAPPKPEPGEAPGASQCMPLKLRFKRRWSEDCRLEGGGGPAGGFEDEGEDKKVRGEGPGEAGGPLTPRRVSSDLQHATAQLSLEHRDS
In short: as §1

[12] = molecular target: T7, ETV3L (Homo sapiens, UniProt Q6ZN32 1-361); conditions: protein: recombinant; tags: N-terminal GST; dsDNA, one strand shown
T7 sequence: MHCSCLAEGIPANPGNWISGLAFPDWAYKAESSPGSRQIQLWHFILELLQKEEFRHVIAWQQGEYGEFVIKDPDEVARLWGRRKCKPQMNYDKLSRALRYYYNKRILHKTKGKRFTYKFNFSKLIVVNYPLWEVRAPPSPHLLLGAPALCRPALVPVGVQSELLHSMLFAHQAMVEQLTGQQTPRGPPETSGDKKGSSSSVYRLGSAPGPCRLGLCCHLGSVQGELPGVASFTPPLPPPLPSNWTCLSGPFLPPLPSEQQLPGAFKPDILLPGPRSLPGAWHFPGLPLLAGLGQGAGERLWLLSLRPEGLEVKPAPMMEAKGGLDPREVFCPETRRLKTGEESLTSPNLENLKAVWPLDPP
In short: as §1

[13] = molecular target: T8, ETS2 (Homo sapiens, UniProt P15036 1-469); conditions: protein: recombinant; tags: N-terminal GST; dsDNA, one strand shown
T8 sequence: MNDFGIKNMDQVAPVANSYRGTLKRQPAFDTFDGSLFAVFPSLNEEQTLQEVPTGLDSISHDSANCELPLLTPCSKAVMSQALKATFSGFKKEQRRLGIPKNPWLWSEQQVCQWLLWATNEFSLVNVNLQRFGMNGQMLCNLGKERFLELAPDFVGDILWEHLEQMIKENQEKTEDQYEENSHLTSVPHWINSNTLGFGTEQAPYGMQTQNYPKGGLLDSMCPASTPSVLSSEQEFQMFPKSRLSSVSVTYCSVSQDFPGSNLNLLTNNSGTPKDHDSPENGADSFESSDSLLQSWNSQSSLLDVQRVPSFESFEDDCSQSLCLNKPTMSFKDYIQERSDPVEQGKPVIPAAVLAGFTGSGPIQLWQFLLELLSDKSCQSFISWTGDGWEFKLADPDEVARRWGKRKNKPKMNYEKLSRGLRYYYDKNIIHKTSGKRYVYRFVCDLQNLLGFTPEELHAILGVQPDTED
In short: as §1

[14] = molecular target: T9, SPDEF (Homo sapiens, UniProt O95238 1-335); conditions: protein: recombinant; tags: N-terminal GST; dsDNA, one strand shown
T9 sequence: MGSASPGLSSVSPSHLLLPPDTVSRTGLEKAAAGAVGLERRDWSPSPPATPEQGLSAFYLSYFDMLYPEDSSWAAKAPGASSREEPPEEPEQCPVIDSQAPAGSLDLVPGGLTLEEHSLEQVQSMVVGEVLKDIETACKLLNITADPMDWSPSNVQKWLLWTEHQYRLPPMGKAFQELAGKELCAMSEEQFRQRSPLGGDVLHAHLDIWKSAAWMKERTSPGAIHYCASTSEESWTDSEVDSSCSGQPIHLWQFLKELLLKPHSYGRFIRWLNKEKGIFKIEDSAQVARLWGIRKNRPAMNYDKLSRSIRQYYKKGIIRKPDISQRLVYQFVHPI
In short: as §1

[15] = molecular target: T10, ETV7 (Homo sapiens, UniProt Q9Y603 1-341); conditions: protein: recombinant; tags: N-terminal GST; dsDNA, one strand shown
T10 sequence: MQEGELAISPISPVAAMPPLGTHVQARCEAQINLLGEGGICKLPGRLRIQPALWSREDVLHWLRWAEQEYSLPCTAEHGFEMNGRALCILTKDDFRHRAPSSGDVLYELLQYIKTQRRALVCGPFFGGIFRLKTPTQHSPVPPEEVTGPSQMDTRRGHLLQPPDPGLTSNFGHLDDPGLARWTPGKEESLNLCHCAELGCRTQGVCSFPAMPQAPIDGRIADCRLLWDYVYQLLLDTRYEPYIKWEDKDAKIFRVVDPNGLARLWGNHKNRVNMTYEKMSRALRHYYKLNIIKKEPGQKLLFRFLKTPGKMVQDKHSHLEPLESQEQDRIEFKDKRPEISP
In short: as §1

[16] = molecular target: T11, ELF5 (Homo sapiens, UniProt Q9UKW6-2 1-255); conditions: protein: recombinant; tags: N-terminal GST; dsDNA, one strand shown
T11 sequence: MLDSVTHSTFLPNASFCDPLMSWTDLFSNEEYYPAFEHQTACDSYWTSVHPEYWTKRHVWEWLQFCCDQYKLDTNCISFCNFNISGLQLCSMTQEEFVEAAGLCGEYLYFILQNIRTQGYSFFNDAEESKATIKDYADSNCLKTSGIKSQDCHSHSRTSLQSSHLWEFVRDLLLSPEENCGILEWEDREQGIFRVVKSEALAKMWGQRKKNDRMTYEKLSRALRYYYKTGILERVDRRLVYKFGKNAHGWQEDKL
In short: as §1

[17] = molecular target: T12, ETV3 (Homo sapiens, UniProt P41162-2 1-143); conditions: protein: recombinant; tags: N-terminal GST; dsDNA, one strand shown
T12 sequence: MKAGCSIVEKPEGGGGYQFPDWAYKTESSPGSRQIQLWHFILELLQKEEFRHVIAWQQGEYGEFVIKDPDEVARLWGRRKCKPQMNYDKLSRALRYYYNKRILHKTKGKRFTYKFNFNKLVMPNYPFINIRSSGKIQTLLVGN
In short: as §1

[18] = molecular target: ETV6 (Homo sapiens, UniProt P41212 1-452); conditions: protein: recombinant; tags: N-terminal GST; dsDNA, one strand shown
In short: as §1

Chain of ETV6 (P41212 whole entry): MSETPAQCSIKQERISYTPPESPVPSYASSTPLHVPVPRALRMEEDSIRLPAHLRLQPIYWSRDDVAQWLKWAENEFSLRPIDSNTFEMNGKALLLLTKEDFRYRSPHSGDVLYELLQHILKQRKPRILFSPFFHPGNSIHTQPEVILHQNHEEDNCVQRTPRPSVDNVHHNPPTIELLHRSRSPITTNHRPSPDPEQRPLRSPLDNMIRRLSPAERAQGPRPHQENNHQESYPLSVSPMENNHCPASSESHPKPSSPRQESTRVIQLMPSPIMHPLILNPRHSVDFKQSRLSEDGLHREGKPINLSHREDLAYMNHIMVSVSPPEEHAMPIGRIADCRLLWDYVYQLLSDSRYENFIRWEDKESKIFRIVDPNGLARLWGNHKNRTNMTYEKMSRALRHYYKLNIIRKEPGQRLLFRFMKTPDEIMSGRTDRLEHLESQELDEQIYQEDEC
Chain of ETV5 (P41161 whole entry): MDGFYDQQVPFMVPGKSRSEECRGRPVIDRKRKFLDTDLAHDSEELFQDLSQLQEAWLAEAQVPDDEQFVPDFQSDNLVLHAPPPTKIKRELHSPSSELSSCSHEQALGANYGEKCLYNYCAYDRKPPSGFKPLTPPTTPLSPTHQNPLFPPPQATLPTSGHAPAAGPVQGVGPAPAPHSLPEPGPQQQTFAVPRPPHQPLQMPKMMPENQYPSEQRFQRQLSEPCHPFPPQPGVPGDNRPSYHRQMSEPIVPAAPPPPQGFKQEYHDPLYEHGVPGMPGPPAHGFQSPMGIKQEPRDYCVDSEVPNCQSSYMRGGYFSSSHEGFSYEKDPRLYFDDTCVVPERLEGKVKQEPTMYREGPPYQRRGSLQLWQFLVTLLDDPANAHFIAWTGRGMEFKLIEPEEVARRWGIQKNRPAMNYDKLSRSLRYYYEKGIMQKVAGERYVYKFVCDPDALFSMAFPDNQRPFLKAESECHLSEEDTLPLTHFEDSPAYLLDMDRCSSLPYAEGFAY
Chain of ELF4 (Q99607 whole entry): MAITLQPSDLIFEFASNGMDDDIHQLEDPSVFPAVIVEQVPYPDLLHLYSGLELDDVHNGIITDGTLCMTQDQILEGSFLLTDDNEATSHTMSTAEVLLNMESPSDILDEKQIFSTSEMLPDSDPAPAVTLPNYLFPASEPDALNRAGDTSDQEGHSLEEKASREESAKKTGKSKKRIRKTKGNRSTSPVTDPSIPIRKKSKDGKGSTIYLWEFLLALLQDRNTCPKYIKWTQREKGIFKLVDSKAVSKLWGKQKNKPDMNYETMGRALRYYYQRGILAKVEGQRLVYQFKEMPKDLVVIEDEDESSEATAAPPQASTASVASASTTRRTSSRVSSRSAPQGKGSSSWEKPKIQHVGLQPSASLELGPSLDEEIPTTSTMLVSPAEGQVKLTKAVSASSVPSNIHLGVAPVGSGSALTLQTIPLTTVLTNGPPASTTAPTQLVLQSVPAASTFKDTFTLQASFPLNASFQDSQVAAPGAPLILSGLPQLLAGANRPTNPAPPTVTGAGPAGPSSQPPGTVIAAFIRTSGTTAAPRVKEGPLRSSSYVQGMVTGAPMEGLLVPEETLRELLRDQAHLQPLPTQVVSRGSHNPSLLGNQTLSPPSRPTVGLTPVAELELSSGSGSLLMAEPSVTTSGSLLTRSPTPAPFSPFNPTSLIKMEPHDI
Chain of CRX (O43186 whole entry): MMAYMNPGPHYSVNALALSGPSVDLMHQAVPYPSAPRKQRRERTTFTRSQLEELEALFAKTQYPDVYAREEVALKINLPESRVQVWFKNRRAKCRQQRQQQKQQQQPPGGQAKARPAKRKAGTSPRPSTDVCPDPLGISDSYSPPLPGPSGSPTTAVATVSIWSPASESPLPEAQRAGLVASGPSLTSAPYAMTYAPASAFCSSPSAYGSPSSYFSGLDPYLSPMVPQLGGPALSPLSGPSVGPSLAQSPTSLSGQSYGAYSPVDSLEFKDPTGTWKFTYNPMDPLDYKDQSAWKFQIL
Chain of ETV1 (P50549 whole entry): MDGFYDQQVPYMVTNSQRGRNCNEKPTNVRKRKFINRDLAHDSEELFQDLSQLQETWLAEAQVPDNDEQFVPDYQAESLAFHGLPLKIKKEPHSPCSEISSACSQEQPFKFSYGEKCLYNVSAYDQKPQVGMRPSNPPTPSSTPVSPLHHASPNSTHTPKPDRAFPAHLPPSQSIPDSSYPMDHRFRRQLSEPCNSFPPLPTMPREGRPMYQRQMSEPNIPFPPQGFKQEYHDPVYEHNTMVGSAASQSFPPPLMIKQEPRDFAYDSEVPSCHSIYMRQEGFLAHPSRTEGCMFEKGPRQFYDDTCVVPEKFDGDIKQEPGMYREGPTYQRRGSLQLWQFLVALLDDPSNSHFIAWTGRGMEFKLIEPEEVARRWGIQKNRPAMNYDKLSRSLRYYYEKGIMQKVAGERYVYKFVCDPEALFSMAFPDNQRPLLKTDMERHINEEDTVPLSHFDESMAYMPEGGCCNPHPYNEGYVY
Chain of HSF1 (Q00613 whole entry): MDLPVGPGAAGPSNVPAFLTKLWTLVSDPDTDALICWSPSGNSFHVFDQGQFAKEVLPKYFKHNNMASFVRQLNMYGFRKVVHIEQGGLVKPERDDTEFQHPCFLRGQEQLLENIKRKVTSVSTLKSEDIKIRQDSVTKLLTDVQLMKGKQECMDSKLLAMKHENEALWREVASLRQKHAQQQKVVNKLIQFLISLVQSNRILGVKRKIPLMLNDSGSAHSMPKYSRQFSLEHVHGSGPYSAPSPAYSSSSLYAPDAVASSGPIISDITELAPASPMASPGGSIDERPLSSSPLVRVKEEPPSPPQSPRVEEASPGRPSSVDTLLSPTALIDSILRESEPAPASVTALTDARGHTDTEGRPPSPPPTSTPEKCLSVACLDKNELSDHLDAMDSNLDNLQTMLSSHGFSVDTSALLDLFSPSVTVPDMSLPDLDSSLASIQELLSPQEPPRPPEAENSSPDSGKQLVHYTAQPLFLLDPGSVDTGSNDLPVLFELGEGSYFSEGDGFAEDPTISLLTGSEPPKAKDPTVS

CGAAAC
binding signal [1]: 1.2 fold enrichment (6-mer frequency, TF over GST control) | binding signal [2]: 1.25 fold enrichment (6-mer frequency, TF over GST control) | binding signal [3]: 1.58 fold enrichment (6-mer frequency, TF over GST control) | binding signal [4]: 1.27 fold enrichment (6-mer frequency, TF over GST control) | binding signal [5]: 1.2 fold enrichment (6-mer frequency, TF over GST control) | binding signal [6]: 1.15 fold enrichment (6-mer frequency, TF over GST control) | binding signal [7]: 1.22 fold enrichment (6-mer frequency, TF over GST control) | binding signal [8]: 1.15 fold enrichment (6-mer frequency, TF over GST control) | binding signal [9]: 1.02 fold enrichment (6-mer frequency, TF over GST control) | binding signal [10]: 1.21 fold enrichment (6-mer frequency, TF over GST control) | binding signal [11]: 1.24 fold enrichment (6-mer frequency, TF over GST control) | binding signal [12]: 1.22 fold enrichment (6-mer frequency, TF over GST control) | binding signal [13]: 1.16 fold enrichment (6-mer frequency, TF over GST control) | binding signal [14]: 1.22 fold enrichment (6-mer frequency, TF over GST control) | binding signal [15]: 1.22 fold enrichment (6-mer frequency, TF over GST control) | binding signal [16]: 1.12 fold enrichment (6-mer frequency, TF over GST control) | binding signal [17]: 1.08 fold enrichment (6-mer frequency, TF over GST control) | binding signal [18]: 1.16 fold enrichment (6-mer frequency, TF over GST control)
